Test results reported in PubChem BioAssay AID2524 (Sanford-Burnham Center for Chemical Genomics, 2010).
The campaign covered roughly 330,000 compounds. About 540 (0.16%) were called active.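 How the source made its calls: active means activation factor of the enzyme at least 2-fold when tested at 20 µM; inactive means the rest.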 Only a selection was taken, and actives are over-represented in it overall.

What follows are molecules tested against Intestinal-type alkaline phosphatase (Homo sapiens) (UniProt P09923) (assay: human IAP activators, primary screen, biochemical, luminescence, uHTS (AID 2524)). Conditions: purified human IAP, CDP-Star luminescence, 30 min; at 10 µM; stronger effect = higher value; 1 = vehicle-only enzyme, 0 = enzyme-free background.
Sequence of Intestinal-type alkaline phosphatase (Homo sapiens) (P09923 whole entry, looked up): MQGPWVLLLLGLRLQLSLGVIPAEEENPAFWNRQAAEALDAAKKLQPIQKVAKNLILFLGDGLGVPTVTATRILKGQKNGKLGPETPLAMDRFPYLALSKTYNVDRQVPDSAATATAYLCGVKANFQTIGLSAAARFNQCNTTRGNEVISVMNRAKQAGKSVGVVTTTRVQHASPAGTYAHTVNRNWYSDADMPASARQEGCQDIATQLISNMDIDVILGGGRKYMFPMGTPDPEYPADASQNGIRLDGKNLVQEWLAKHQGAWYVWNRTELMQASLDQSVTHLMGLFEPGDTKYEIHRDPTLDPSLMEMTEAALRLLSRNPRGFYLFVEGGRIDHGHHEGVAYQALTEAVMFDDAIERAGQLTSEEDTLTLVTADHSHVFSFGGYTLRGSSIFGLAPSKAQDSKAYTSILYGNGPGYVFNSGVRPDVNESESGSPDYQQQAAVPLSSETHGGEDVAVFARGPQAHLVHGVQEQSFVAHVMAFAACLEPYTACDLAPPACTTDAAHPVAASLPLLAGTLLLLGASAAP

Activation factor, active:
CC(C)(C)OC(=O)NCCCCCNC(=O)c1[nH]cnc1C(=O)Nc1nccs1 2.41
COc1ccc(CN2CCC(n3nccc3NC(=O)CCCc3ccccc3)CC2)cc1C 3.92
O=C(OCC1O[C@@H](OC(=O)c2cc(O)c(O)c(O)c2)[C@@H](OC(=O)c2cc(O)c(O)c(O)c2)[C@@H](OC(=O)c2cc(O)c(O)c(O)c2)[C@@H]1OC(=O)c1cc(O)c(O)c(O)c1)c1cc(O)c(O)c(O)c1 (stereo not given in full) 3.98
O=C(Nc1ccc(Cl)cc1)c1ccsn1 4.15
CCCOCC(O)CC(CC)C(=O)NNC(=S)Nc1ccccc1 (stereo not given) 2.11
CCOc1ccc(NC(=O)CSc2nncn2C)cc1 3.82
OC1CN=C2Sc3ccccc3N2C1 (stereo not given) 2.42

Activation factor, inactive:
COC(=O)c1cccc(N(C(=O)CNC(=O)c2cccs2)C(C(=O)NCC2CCCO2)c2ccc(OC)c(OC)c2)c1 (stereo not given) 0.951
COc1cccc(NC(=O)CN(C)C(=O)c2ccccc2CCc2ccccc2)c1 1.1
O=C(O)CSCc1ccc(C(=O)O)o1 0.943
C=Cn1cc[n+](CC(=O)c2ccc(OC)c(OC)c2)c1 0.894
COc1ccc(NS(=O)(=O)c2ccc(Oc3c(C#N)cccc3C#N)cc2)cc1 1.1
O=C(NNC(=S)NCc1ccccc1)c1ccc(OC(F)F)cc1 0.898
O=C(c1cc(COc2c(F)cccc2F)on1)N1CCSCC1 1.07
NS(=O)(=O)c1cccc(NC(=O)COC(=O)c2cc([N+](=O)[O-])ccc2N2CCCC2)c1 0.907
Cc1cccc(NC(=O)CSc2nnc(CCCCCNC(=O)OC(C)(C)C)o2)c1C 0.854
CC(=O)NCCc1ccc(S(=O)(=O)Nc2ccc(C)c(S(=O)(=O)N3CCOCC3)c2)cc1 0.976
COc1ccc(C(=O)N(Cc2ccccc2)c2ccc(C)cc2)cc1S(=O)(=O)N1CCOCC1 0.94
CCOC(=O)CNC(=O)/C=C/c1c(Cl)cccc1Cl 0.968
O=C(NCc1ccccc1Cl)c1ccc2c(=O)n(CC3CCCO3)c(=S)[nH]c2c1 (stereo not given) 0.824
CN1CCN(CC(O)COCc2ccc3c(c2)OCO3)CC1 (stereo not given) 0.998
Cc1cc2c(cc1C)[n+](C)cn2CC(O)COCC1CC=CCC1 (stereo not given) 0.897
COc1ccc(C(=O)NC2CC(C)(C)Cc3c2cnn3-c2ccccc2C)o1 (stereo not given) 1.38
O=S(=O)(CCc1nc2ccccc2o1)c1ccc(Cl)cc1 0.959
CNC(=O)CN1C(=O)NC(c2ccccc2)(c2ccccc2)C1=O 1.05
O=C(O)CSC(NC(=O)c1cccnc1)(C(F)(F)F)C(F)(F)F 0.961
COc1ccc(CC(=O)N2N=C(C)CC2(O)C(F)(F)F)cc1 (stereo not given) 1.06
CC(C)n1ncc2c(C(=O)Nc3ccc(CC#N)cc3)cc(C3CC3)nc21 0.958
Cc1cccc(C(=O)N[C@H](C(=O)NCc2cccs2)C(C)C)c1 1.11
CN(C)c1nccc(NCc2ccccc2)c1C#N 1.01
[2H]C(CCOS(N)(=O)=O)c1ccccc1 (stereo not given) 0.959
CC(=O)N1CCN(C(=O)c2cccc(S(=O)(=O)Nc3ccc(C)cc3)c2)CC1 1.16
O=C(COC(=O)c1ccccc1F)Nc1cc(S(=O)(=O)N2CCOCC2)ccc1N1CCCC1 1.03
Cc1ccc2cc(CCNC(=O)c3c(-c4ccccc4Cl)noc3C)c(=O)[nH]c2c1 0.983
CC(C)(C)NC(=O)C(=O)NCc1ccncc1 1.09
CCCCc1c(O)nc2n(c1=O)CCS2 0.971
Cc1ccc(OCC(=O)NNC(=S)NCc2ccccc2)cc1 1.08
Cn1nnnc1SCC(=O)Nc1ccccc1C(=O)NC1CC1 0.94
CC(C)N(C(=O)CSc1nc(COc2ccccc2)nc2ccccc12)C(C)C 0.961
CC(C)(C)OC(=O)NCCCCCNC(=O)c1nc[nH]c1C(=O)NCc1ccccc1 1.26
CCOC(=O)c1ccc(NC(=O)c2nc[nH]c2C(=O)NCc2ccccc2)cc1 1.59
Cn1c(N)c(C(=O)COC(=O)c2ccccc2NCc2ccco2)c(=O)n(C)c1=O 1.07
O=S(=O)(c1ccc(F)cc1)N1CC=C(c2ccccc2)CC1 1.01
O=C(NCC(=O)N1CCC2(CC1)NCCc1[nH]cnc12)c1ccc(Br)cc1 1.11
COc1ccccc1N(C)S(=O)(=O)c1ccc(C(=O)N2CCC(C(N)=O)CC2)cc1 0.887
CCn1nc(NC(=O)c2ccco2)c2cc3ccc(C)cc3nc21 1.16
O=C(Nc1sc2c(c1-c1nc3ccccc3[nH]1)CCCC2)C1CC1 1.06
CC1=C(C(=O)NC2CC(C)(C)Cc3c2cnn3-c2ccc(C)cc2)OCCO1 (stereo not given) 1.1
CCOc1ccc2[nH]c(C(=O)N/N=C/c3cccc(OC)c3OC)cc2c1 0.924
COc1cc(S(=O)(=O)Nc2ncn[nH]2)ccc1Cl 0.999
